Laboratory results as given in PubChem BioAssay (NCATS).
Inconclusive results are not listed. Where a call stands in place of a potency, no number is given. The source made the active and inactive calls. The call rests on the fitted dose curve; in most records, active means well fitted curve in the direction sought with a large enough effect; inconclusive means small, poorly fitted or top-dose-only effect, or another doubt; inactive means no such curve, though single readings can be large or run the other way.

The compounds below were run against phosphoglycerate mutase (Leishmania major) (UniProt Q4Q090) (assay: qHTS Validation Assay to Find Inhibitors of Phosphoglycerate Mutase (AID 504548)). Conditions: biochemical enzyme activity; Potency: inhibition qHTS; series mostly up to 57.5 µM.
Text: NIH Molecular Libraries Probe Production Network [MLPCN]
NIH Chemical Genomics Center [NCGC]
PI Name: Malcolm Walkinshaw, University of Edinburgh
Several species of the Trypanosomatidae family of parasitic protozoans cause a spectrum of diseases throughout the tropical and subtropical world. Sleeping sickness, caused by two subspecies of Trypanosoma brucei, is endemic to areas of sub-Saharan Africa, while Chagas disease, a manifestation of Trypanosoma cruzi infection, is prevalent throughout Central and South America. In addition, many species of Leishmania are responsible for a range of cutaneous and visceral diseases, causing ulcers, destructive lesions and kalaazar, a lethal infection of the viscera. Collectively, these organisms infect 30 million people worldwide (~500 million live in endemic areas), and account for ~130,000 deaths annually. Given their debilitating and prevalent nature, trypanosomatid parasites impose a heavy medical, economic and social burden on entire populations, primarily in the developing world. The problem is further exacerbated by the fact that existing treatments have progressed little in the past 50 years, and current drugs show high toxicity and poor efficacy.
Blood-stream stages of T. brucei are entirely dependent on glycolysis as a source of ATP, and the tricarboxylic acid cycle and oxidative phosphorylation are both repressed. Glycolysis in axenically cultured T. cruzi, representing the intracellular pathogenic stage, is also essential for these parasites. […] Previous studies have shown that the glycolytic enzyme, phosphoglycerate mutase (PGAM), is a viable target for drugs to kill these parasites. […] Furthermore, the cobalt centers present within PGAM are only found in trypanosomatid and plant PGAMs, and are known to be required for activity, thereby providing an additional target. Moreover, trypanosomatid PGAMs are completely different from the enzyme that performs the same function in humans: the parasite and host enzymes share no structural or even mechanistic features; specificity is therefore unlikely to be an issue.
NCGC Assay Protocol Summary:
Briefly, 3ul of substrate buffer (all columns) are dispensed into Greiner white solid bottom 1536-well assay plates. Compounds are then transferred via Kalypsys pin tool equipped with 1536-pin array (10nl slotted pins, V&P Scientific, San Diego, CA). Following addition of compound, 1ul of Lm PGAM (1.25nM final concentration, columns […]) is added to initiate the reaction; columns 3-4 receive only TEA buffer as negative controls. The plates are then incubated at room temperature for 45 minutes. Kinase-GloPlus reagent is added (2ul) and plates incubated for 10 minutes, before being transferred to a ViewLux high-throughput CCD imager (PerkinElmer) wherein single end-point measurements of luminescence are acquired using a clear filter. All reagents are diluted in an assay buffer consisting of 100 mM TEA (pH 7.6), 5 mM MgCl2 and 0.01% Tween-20.

Sequence of phosphoglycerate mutase (Leishmania major) (Q4Q090 1-553): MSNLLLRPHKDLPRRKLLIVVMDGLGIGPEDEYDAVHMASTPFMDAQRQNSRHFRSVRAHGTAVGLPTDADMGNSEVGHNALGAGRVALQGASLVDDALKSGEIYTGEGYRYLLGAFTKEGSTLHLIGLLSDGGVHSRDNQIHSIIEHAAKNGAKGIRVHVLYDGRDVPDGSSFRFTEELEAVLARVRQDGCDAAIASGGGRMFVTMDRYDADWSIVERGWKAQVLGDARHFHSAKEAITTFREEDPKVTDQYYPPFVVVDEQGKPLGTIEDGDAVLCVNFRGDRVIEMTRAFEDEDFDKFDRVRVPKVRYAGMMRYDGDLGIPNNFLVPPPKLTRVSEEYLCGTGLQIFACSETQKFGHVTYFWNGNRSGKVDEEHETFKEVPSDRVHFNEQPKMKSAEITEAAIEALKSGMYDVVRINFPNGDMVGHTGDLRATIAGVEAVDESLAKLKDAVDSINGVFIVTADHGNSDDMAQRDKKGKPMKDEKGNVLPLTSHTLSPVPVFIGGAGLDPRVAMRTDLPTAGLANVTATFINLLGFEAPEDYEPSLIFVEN

Compound	Potency
CN(C)CCC(c1ccc(Br)cc1)c1ccccn1 (stereo not given)	inactive
OC[C@H]1NC[C@@H](O)[C@@H]1O	inactive
C=C1C[C@@]23CC[C@H]4[C@@](C)(CCC[C@@]4(C)C(=O)OC4OC(CO)C(O)C(O)C4O)[C@@H]2CC[C@]1(OC1OC(CO)C(O)C(O)C1OC1OC(CO)C(O)C(O)C1O)C3 (stereo not given in full)	inactive
Cn1c(=O)c2c(nc(/C=C/c3cccc(Cl)c3)n2C)n(C)c1=O	inactive
N=C(N)c1ccccc1	inactive
N[C@@H](CCC(=O)N[C@H](CSN=O)C(=O)NCC(=O)O)C(=O)O	inactive
N#CC(C#N)=C(N)/C(C#N)=C/c1ccc(O)cc1	inactive
CCc1ccc2c(-c3cccc(Cl)c3)nc(=O)n(CC)c2n1	inactive
CSc1nc(N)c2ncn([C@@H]3O[C@H](COP(=O)(O)OP(=O)(O)O)C(O)[C@H]3O)c2n1 (stereo not given in full)	inactive
Nc1ccc(CCNc2ncnc3c2ncn3C2OC(CO)C(O)C2O)cc1 (stereo not given)	inactive
CN1C2CCC1CC(OC(c1ccccc1)c1ccccc1)C2 (stereo not given)	inactive
Nc1nc2c(cnn2CCc2ccccc2)c2nc(-c3ccco3)nn12	inactive
COC(=O)C(C)(N)Cc1ccc(O)cc1 (stereo not given)	inactive
CC(=O)O[C@H]1CC2(C)[C@@H](C[C@@H](O)[C@H]3[C@@]4(C)CC[C@@H](O)[C@@H](C)[C@@H]4CC[C@@]32C)C1=C(CCC=C(C)C)C(=O)O (stereo not given in full)	inactive
CC(=O)N[C@@H](Cc1c[nH]c2ccccc12)C(=O)OCc1cc(C(F)(F)F)cc(C(F)(F)F)c1	inactive
COc1ccc(NC(=O)c2ccc(-c3ccc(-c4noc(C)n4)cc3C)cc2)cc1N1CCN(C)CC1	inactive
N#C/C(=C\c1ccc(O)c(O)c1)C(=O)NCCCNC(=O)/C(C#N)=C/c1ccc(O)c(O)c1	inactive
N[C@@H](Cc1c[nH]c2ccccc12)C(=O)O	inactive
O=C1Nc2ccc(I)cc2/C1=C/c1cc(Br)c(O)c(Br)c1	inactive
COCc1nc2c([nH]1)c(=O)n(C)c(=O)n2CC(C)C	inactive

Compound	Potency
O=C(c1ccc2c(c1)OCCO2)N1CCCCC1	inactive
CCCOC(=O)c1c(-c2ccccc2)nc(CC)c(C(=O)SCC)c1CCC	inactive
O=c1ccn([C@@H]2O[C@H](COP(=O)(O)OP(=O)(O)O)[C@@H](O)[C@H]2O)c(=O)[nH]1	inactive
Nc1nc2[nH]c(=O)cnc2c(=O)[nH]1	inactive
OC1(c2ccc(Cl)cc2)CCN(Cc2c[nH]c3ccccc23)CC1	inactive
CCCc1c(-c2ccc(O)cc2)nn(-c2ccc(O)cc2)c1-c1ccc(O)cc1	inactive
COc1ccccc1N1CCN(CCN(C(=O)c2ccc(F)cc2)c2ccccn2)CC1	inactive
CC#CCOC(=O)c1c(C)nc2sc3c(c2c1N)CCC(O)C3 (stereo not given)	inactive
C[C@]12C=CC(=O)C=C1CC[C@@H]1C2=CC[C@]2(C)[C@@H](C(=O)CN3CCN(c4cc(N5CCCC5)nc(N5CCCC5)n4)CC3)CC[C@@H]12	inactive
CCCCCCCCCC(=O)NC(CN1CCOCC1)[C@H](O)c1ccccc1 (stereo not given in full)	inactive
O=c1ccc2c(OCCCCc3ccccc3)c3ccoc3cc2o1	inactive
CC(=O)O[C@H]1Cc2ccccc2N(C(N)=O)c2ccccc21	inactive
CN1CCN(c2nc3cc(C(F)(F)F)ccc3n3cccc23)CC1	inactive
Nn1nnc2ccccc21	inactive
CN1CCc2cc(Cl)c(O)cc2[C@@H](c2ccccc2)C1	inactive
CN(C)C(=O)/N=N/C(=O)N(C)C	inactive
C=C1C(=O)O[C@@H]2[C@H]3O[C@]3(C)CCC=C(C)CC[C@@H]12	inactive
CCN(CC)CCOC(=O)c1cc(Cl)c(N)cc1OC	inactive
CCCCCCCCCCCCCCC[C@H](O)[C@H](N)CO	inactive
Cc1cccc(C2CN(C)CCc3c2cc(O)c(O)c3Cl)c1 (stereo not given)	inactive
